This passage reports fold change, cell count and z-score results from PubChem BioAssay.

Assay [1] can be described thus: viability loss with induced miR-34 in A549 – imaging, A549 dox-inducible miR-34, nuclei and caspase counts, primary screen (AID 1347080). Conditions: A549 miR-34 inducible, Hoechst nuclei count, 48 h.
Assay [2] is described as follows: MELAS cybrid and Rieske KO viability enhancers – cell-based, MELAS cybrids, Rieske KO mouse fibroblasts, CellTiter-Glo, primary screen (AID 1508586;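 active = mean z-score across replicates of 1.96 or higher in either the MELAS or the Rieske mutant cell line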;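 also: z relative to plate mean and SD of compound and empty wells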). Conditions: low glucose. In general terms: ATP-based viability assays read luminescence as a measure of living cells.
Where [3] appears, read: stronger effect = lower value, cell number ratio, induced over uninduced.
[4] abbreviates: measured here: relative caspase fold change +Dox/-Dox.
[5] abbreviates: measured here: total cells with miR-34 induction, stronger effect = lower value.
The mark [6] stands for this setting: measured here: total cells without miR-34 induction.
Where [7] appears, read: MELAS cybrid survival, CellTiter-Glo 48 h, stronger effect = higher value.
The mark [8] stands for this setting: Rieske KO mouse fibroblast survival, CellTiter-Glo 72 h.

The structures appear in SMILES notation. Calls of active or inactive are those of the source.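 The calls were made as follows, unless noted: active = compounds whose cell count with miR-34 switched on is under 0.7 times the count with it off; inactive = the rest.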
Also: test concentration not given here.

On to `CC(=O)[C@H]1CC[C@H]2[C@@H]3C=CC4=CC(=O)CC[C@@]4(C)[C@H]3CC[C@]12C`, for which the fold change is 0.894 (inactive) in assay [1] (setting [3]) and 0.952 in assay [1] (setting [4]). Moreover, the cell count in assay [1] (setting [5]) stood at 7680; in assay [1] (setting [6]) it was 8580. Besides, the z-score in assay [2] (setting [7]) is -0.0223 (inactive); in assay [2] (setting [8]) it was -0.212.

As for `CCOC(=O)C(CCc1ccccc1)NC(C)C(=O)N1Cc2ccccc2CC1C(=O)O` (stereo unspecified), the fold change was 0.963 (inactive) in assay [1] (setting [3]) and 1.71 in assay [1] (setting [4]). Further, the cell count in assay [1] (setting [5]) came out at 8090; in assay [1] (setting [6]), 8400. Also, the z-score is 0.0216 (inactive) in assay [2] (setting [7]) and -0.419 in assay [2] (setting [8]).

For `C[C@]12C=CC(=O)C=C1CC[C@@H]1[C@H]2C(O)C[C@@]2(C)[C@H]1CC[C@@]2(O)C(=O)CO` (stereo partly specified), the fold change in assay [1] (setting [3]) was 0.833 (inactive); in assay [1] (setting [4]), 1.24. The cell count in assay [1] (setting [5]) was 4970; in assay [1] (setting [6]), 5970. The figures for the z-score in assay [2] (setting [7]) and in assay [2] (setting [8]) were -0.42 (inactive) and -1.24, respectively.

On to `CCC(=O)O[C@@]1(C(=O)SCF)C(C)C[C@H]2[C@@H]3CC(F)C4=CC(=O)C=C[C@]4(C)[C@]3(F)C(O)C[C@@]21C` (stereo partly specified), for which the figures for the fold change in assay [1] (setting [3]) and in assay [1] (setting [4]) were 0.849 (inactive) and 1.14, respectively. Further, the cell count in assay [1] (setting [5]) is 4990; in assay [1] (setting [6]), 5880. Further, the z-score in assay [2] (setting [7]) is -0.525 (inactive); in assay [2] (setting [8]), -0.481.

Consider `CC1=NN(c2ccc(C(=O)O)cc2)C(=O)C1=Cc1ccc(-c2cc(C)c(C)cc2[N+](=O)[O-])o1`, for which the fold change was 0.902 (inactive) in assay [1] (setting [3]) and 0.511 in assay [1] (setting [4]). Further, the results for the cell count in assay [1] (setting [5]) and in assay [1] (setting [6]) were 7310 and 8100, respectively. The z-score in assay [2] (setting [7]) is -0.321 (inactive); in assay [2] (setting [8]), 0.107.

In the case of `Cc1cc(OCCCS(C)(=O)=O)cc(C)c1-c1cccc(COc2ccc3c(c2)OCC3CC(=O)O)c1` (stereo unspecified), the fold change is 0.928 (inactive) in assay [1] (setting [3]) and 0.766 in assay [1] (setting [4]). Further, the cell count was 7480 in assay [1] (setting [5]) and 8070 in assay [1] (setting [6]). The figures for the z-score in assay [2] (setting [7]) and in assay [2] (setting [8]) were -0.428 (inactive) and 0.0224, respectively.

For the compound `Nc1nccc2c1ncn2C1C=C(CO)C(O)C1O` (stereo unspecified), the fold change in assay [1] (setting [3]) is 0.968 (inactive); in assay [1] (setting [4]) it was 0.366. For the same compound, the cell count was determined as 4640 in assay [1] (setting [5]) and 4800 in assay [1] (setting [6]). For the same compound, the z-score was -0.724 (inactive) in assay [2] (setting [7]) and -1.41 in assay [2] (setting [8]).

As for `Cc1c(C(=O)Nc2ccc(N3CCC(N4CCOCC4)CC3)c(C#N)c2)cnn1-c1ccc(Cl)cc1`, the fold change in assay [1] (setting [3]) was 0.979 (inactive); in assay [1] (setting [4]), 0.399. Also, the cell count in assay [1] (setting [5]) amounted to 1870; in assay [1] (setting [6]), 1910. Further, the z-score in assay [2] (setting [7]) is -0.464 (inactive); in assay [2] (setting [8]), -0.322.

For the compound `C=C1CCC(O)CC1=CC=C1CCC[C@]2(C)C(C(C)CCCC(C)C)CC[C@@H]12` (stereo partly specified), the fold change in assay [1] (setting [3]) is 0.915 (inactive); in assay [1] (setting [4]), 0.845. The cell count was found to be 8000 in assay [1] (setting [5]) and 8740 in assay [1] (setting [6]). The z-score in assay [2] (setting [7]) is -0.279 (inactive); in assay [2] (setting [8]) it was -0.0631.

For `CC(C)OC(=O)C(C)N[P@](=O)(OCC1OC(n2ccc(=O)[nH]c2=O)[C@](C)(F)C1O)Oc1ccccc1` (stereo partly specified), the fold change in assay [1] (setting [3]) is 0.909 (inactive); in assay [1] (setting [4]) it was 0.639. Also, the cell count in assay [1] (setting [5]) was found to be 9560; in assay [1] (setting [6]), 10500. Also, the z-score in assay [2] (setting [7]) was -0.378 (inactive); in assay [2] (setting [8]), 0.864.

Regarding `NCc1c[nH]c(=S)n1C1CCc2c(F)cc(F)cc2C1` (stereo unspecified), the fold change is 0.817 (inactive) in assay [1] (setting [3]) and 2.13 in assay [1] (setting [4]). The figures for the cell count in assay [1] (setting [5]) and in assay [1] (setting [6]) were 7940 and 9720, respectively. Further, the z-score is -0.197 (inactive) in assay [2] (setting [7]) and -0.149 in assay [2] (setting [8]).
